Source: PubChem BioAssay
Hits are enriched below; roughly 2.3% of the tested compounds scored in any of these assays.
KKLEB cytotox = cytotoxicity in KKLEB CF airway cells, primary screen, cytotoxicity control for CF NF-kB inhibitor project, cell-based, uHTS, fluorescence assay plates; KKLEB CF airway cells viability, ATPlite luminescence, overnight; active compounds read low; cells stimulated with P. aeruginosa culture filtrate; activity change (cytotoxicity), % at 5 µM; 360,000 tested, 0.36% active; AID 602141, 2011;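 active = corrected activity change at or below -50% at 5 µM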
CF NFkB block = inhibitors of PAF-induced NF-kB signaling, primary screen, cell-based, GFP fluorescence, uHTS; 360,000 tested, 0.86% active; inhibition, % at 5 µM; KKLEB NF-kB-GFP reporter, GFP fluorescence overnight;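 active = at least 50% inhibition at 5 µM, scaled per plate between neutral and stimulator controls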;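 also: PAF is a Pseudomonas aeruginosa culture filtrate used as stimulus; plate controls were PAF-stimulated DMSO wells for no effect and unstimulated DMSO wells for full effect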
LGR2 antag = inhibitors of bursicon-induced LGR2 CRE-luciferase signal, primary screen, cell-based, HEK293, CRE-luciferase reporter, bursicon stimulation. Drosophila bursicon receptor LGR2 (rickets). bursicon-stimulated, 4 h. inhibition, % at 9.99 µM. 380,000 tested, 0.35% active. AID 720647, 2013;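 active = drop in luminescence signal, shown as inhibition above about 50% in the replicate tests, limit read from the data, passing the limit was not always enough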;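 also: agonist challenge used bursicon conditioned medium at about half maximal strength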
iPSC survival up = enhancers of single-cell hiPSC survival, primary screen, ATPlite luminescence; 360,000 tested, 0.044% active; survival enhancement, % at 20 µM; 100% = ROCK inhibitor wells, 0% = DMSO; AID 602274, 2012; in the data active = survival enhancement above about 18%;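 also: cells exposed to compounds for 16 hours before the ATP read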
TWEAK Fn14 block = inhibitors of TWEAK-Fn14 signaling, primary screen, luciferase reporter cells, uHTS; TWEAK-stimulated Fn14 reporter cells, luciferase luminescence, 8 h; inhibition, % at 10 µM; 360,000 tested, 2% active; in the data active = inhibition above about 50%
HIF-2a block = HIF-2a reporter inhibitors, primary screen, luminescence, 786-0 RCC cells. 786-0 RCC cells HIF-2a reporter, luciferase luminescence, overnight. inhibition, % at 18.8 µM. 360,000 tested, 0.72% active. AID 624352, 2012;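 active = inhibition of the luminescence signal of 40% or more relative to plate controls, in a single-dose primary screen at 18.75 µM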
CF NFkB inh conf = inhibitors of PAF-induced NF-kB signaling, retest, confirmation, cell-based, GFP fluorescence, single concentration. shares compounds with CF NFkB block. KKLEB CF airway cells, overnight. inhibition, % at 5 µM. 1,300 tested, 64% active. AID 602472, 2012; in the data active = inhibition above about 40%;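 also: stimulus PAF is a Pseudomonas aeruginosa filtrate and not platelet activating factor; plate controls were DMSO wells with stimulus for no effect and unstimulated DMSO wells for full effect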
* = called active by the depositor; · = no result given.

SMILES | KKLEB cytotox | CF NFkB block | LGR2 antag | iPSC survival up | TWEAK Fn14 block | HIF-2a block | CF NFkB inh conf
Cc1ccc(NC(=S)N/N=C/c2ccc(Cl)c([N+](=O)[O-])c2)cc1 | 16.6 | -13.4 | -3.7 | -2.2 | -15.3 | -18.6 | ·
C[C@@H]1CCCCO[C@@H](CN(C)Cc2ccc(C(=O)O)cc2)[C@@H](C)CN([C@H](C)CO)C(=O)c2cc(NS(=O)(=O)c3ccccc3)ccc2O1 | · | · | 4.9 | · | · | · | ·
Cc1cccc(S(=O)(=O)N[C@@H]2CC[C@@H](CCn3cc(-c4ccccn4)nn3)O[C@H]2CO)c1 | · | · | 4.3 | · | · | · | ·
Cc1nc2sc3c(NCc4ccco4)ncnc3c2c2c1COC(C)(C)C2 | -30.2 | 72.3* | · | -0.4 | 87.0* | 19.3 | 37.1
C[C@@H]1CCCCO[C@@H](CN(C)C(=O)Nc2cccc3ccccc23)[C@@H](C)CN([C@H](C)CO)C(=O)c2cc(NC(=O)Nc3ccc(F)cc3)ccc2O1 | · | · | 7.7 | · | · | · | ·
COCC(=O)Nc1ccc2c(c1)C(=O)N(C)C[C@H](OC)[C@@H](C)CN(Cc1ccccn1)[C@@H](C)CO2 | · | · | 3.8 | · | · | · | ·
Cc1ccc(S(=O)(=O)N(C)C[C@H]2Oc3ccc(NC(=O)Cc4ccccc4)cc3C(=O)N([C@H](C)CO)C[C@@H]2C)cc1 | · | · | -8.9 | · | · | · | ·
CCCCCCCCCc1nc2sc3c(c2c(=O)n1NC(=O)c1ccccc1[N+](=O)[O-])CC(C)(C)OC3 | -32.9 | 43.5 | 3.1 | 0.0 | 49.1 | -0.7 | ·
CN1CCN(C(=O)C[C@@H]2CC[C@H]3[C@@H](COC[C@@H](O)CN3C(=O)C3CC3)O2)CC1 | · | · | -13.7 | · | · | · | ·
Clc1cncc(Cl)c1N/N=C/c1ccncc1 | -41.5 | 81.2* | 22.4 | 6.2 | 59.4* | 14.1 | 77.5*
CC12CCC(=O)C=C1CCC1C2C(=O)CC2(C)C1CCC2(O)C(=O)CO (stereo not drawn) | -4.1 | 11.1 | -3.2 | 1.1 | -12.7 | 12.7 | ·
CC(=O)N(C)C[C@@H]1Oc2cc(C#CCC(C)C)ccc2S(=O)(=O)N([C@H](C)CO)C[C@H]1C | · | · | -5.2 | · | · | · | ·
COc1ccc(-c2ccc(C(=O)Nc3cccc(F)c3)c3occc23)c(C)c1 | -0.3 | -59.5 | -113.7 | 1.1 | 50.0 | -276.1 | ·
Cc1cccc(Nc2nc(N3CCCCC3)nc(N3CCCCC3)n2)c1 | 4.5 | -5.2 | -3.1 | -3.0 | -26.4 | -0.6 | ·
CC(C)c1ccc(NC(=O)Nc2nc(C(N)CCc3ccccc3)cs2)cc1 (stereo not drawn) | -44.4 | 54.3* | 19.4 | -3.8 | -1.3 | 23.4 | 12.2
CC(C)C[C@@H](CN1CCCC1CN1C(=S)NC[C@@H]1Cc1ccc(O)cc1)N1C[C@H](Cc2ccc(O)cc2)N(CCc2ccccc2)C1=S (stereo partly drawn) | -11.3 | 59.3* | 6.1 | 0.0 | 64.6* | -36.9 | 61.0*
C[C@@H]1CN([C@H](C)CO)S(=O)(=O)c2ccc(C3=CCCCC3)cc2O[C@@H]1CN(C)S(=O)(=O)c1cn(C)cn1 | · | · | 16.0 | · | · | · | ·
CCC(=O)N(C)C[C@@H]1Oc2ncc(C#CC(C)(C)O)cc2C(=O)N([C@H](C)CO)C[C@H]1C | · | · | -21.5 | · | · | · | ·
CN(CCC#N)C(=O)COC(=O)c1ccc(Cl)c(S(N)(=O)=O)c1 | 2.0 | -3.1 | · | -1.3 | -6.5 | 14.9 | ·
CCc1cc2c(Sc3nc4ccccc4s3)ncnc2s1 | -46.2 | 66.7* | -3.4 | -7.5 | 94.5* | -4.9 | 89.4*
COc1ccc(-c2ccc(CN3C(CC(C)C)C(=O)N(Cc4cn(Cc5ccco5)nn4)CCS3(=O)=O)cc2)cc1 (stereo not drawn) | -8.9 | 56.9* | 14.7 | 1.1 | 4.1 | 17.2 | 36.0
CCCCCCCCCc1nc2sc3c(c2c(=O)n1NC(=O)c1ccc([N+](=O)[O-])cc1)CC(C)(C)OC3 | -41.7 | 55.3* | 23.7 | -0.2 | 55.7* | -12.2 | 62.1*
CC1=C(/C=C/C(C)=C/C=C/C(C)=C\C(=O)O)C(C)(C)CCC1 | -9.3 | 65.9* | -2.9 | 0.1 | 10.5 | 12.8 | 69.8*
NC(=O)c1sc2nc3c(c(-c4ccco4)c2c1N)CCCC3 | -11.1 | 65.0* | -8.5 | -0.1 | -16.7 | 22.2 | 80.2*
CN(C)CC(=O)N1CCCCN2[C@@H](CO)[C@H](c3ccc(/C=C/c4ccccc4)cc3)[C@@H]2C1 | · | · | 1.3 | · | · | · | ·
SMILES | KKLEB cytotox | CF NFkB block | LGR2 antag | iPSC survival up | TWEAK Fn14 block | HIF-2a block | CF NFkB inh conf
CCN(CC)c1ncnc2ccc(Br)cc12 | -17.2 | 70.6* | · | -3.1 | 49.8 | 18.6 | 40.2*
COc1ccc(C(C)=O)cc1CSc1nnc(-c2ccncc2)n1C | -3.7 | -3.2 | -13.0 | 0.3 | -9.9 | 12.0 | ·
CC(C)C[C@@H](CN1CCC[C@@H]1CN1C(=S)NC[C@@H]1Cc1ccc(O)cc1)N1C[C@H](Cc2ccc(O)cc2)N(CC2CCCCC2)C1=S | -39.0 | 67.1* | 10.7 | -3.6 | 25.9 | -31.0 | 46.1*
CCOC(=O)[C@@H]1[C@H]2COc3ccc(Br)cc3[C@H]2N2C(=O)N(c3ccc(C)cc3)C(=O)[C@]12C | -10.8 | 50.8* | 8.4 | 1.0 | -19.4 | 16.7 | 41.9*
CC(C)C1C(=O)N(Cc2cn(Cc3ccco3)nn2)CCS(=O)(=O)N1Cc1ccc(-c2ccc(F)cc2)cc1 (stereo not drawn) | 13.1 | 55.9* | 20.9 | 0.1 | 16.2 | -31.6 | 35.5
C/C=C/c1ccc2c(c1)[C@H]1[C@H](CCN1C(=O)c1ccc(F)cc1)[C@H](CO)N2 | · | · | -2.0 | · | · | · | ·
CC(=O)Oc1c(Br)cc(N(C(C)=O)S(=O)(=O)c2ccccc2)c2ccccc12 | -40.9 | 87.7* | 0.1 | -0.2 | 38.4 | -3.3 | 74.3*
O=c1cc(C(F)(F)F)[nH]c2c(C(F)(F)F)cccc12 | -1.6 | 56.7* | · | 2.6 | 61.1* | -2.6 | 0.9
CC(C)=CCc1c(O)cc(O)c2c1OC(c1ccc(O)cc1)CC2=O (stereo not drawn) | -12.4 | 52.6* | · | 0.8 | 34.6 | 13.8 | 71.8*
COc1ccccc1CN(C)C(=O)c1cc(-c2cc(OC)c(OC)c(OC)c2)nc2ccccc12 | -32.2 | 73.8* | 14.8 | 0.0 | 27.2 | -1.7 | 9.5
COc1cccc(OC)c1C(=O)Nc1cc(C)nn1-c1nc2ccccc2[nH]1 | -17.0 | 78.2* | 6.0 | 0.0 | 38.1 | -33.7 | 53.2*
O=C(O)c1cccc(N/N=C/c2ccc(F)c(F)c2)c1 | 5.4 | 5.9 | -68.2 | 0.1 | -19.6 | -61.4 | ·
Cc1ccc(N=Cc2cc3c(cc2O)OC(N)=C(C#N)C3c2ccccc2)cc1 (stereo not drawn) | 17.6 | 54.2* | -42.1 | 0.8 | 3.3 | 35.0 | 74.3*
C[C@H](CO)N1C[C@H](C)[C@H](CN(C)C)Oc2ccc(NC(=O)Nc3ccc4c(c3)OCO4)cc2CC1=O | · | · | -1.4 | · | · | · | ·
